# Data published in the supplement of paper PMC10849652.
# Targets with a hit are over-represented here; the source holds about 8,800 in all. About 0.5% of all pairs of compound and target were hits. A number with no mark means an inactive call.
# Compound: COc1cc(Nc2ncc3c(n2)-c2ccc(Cl)cc2C(c2c(F)cccc2OC)=NC3)ccc1C(=O)O [alisertib]
# Experiment: log2 fold change, soluble protein after heating vs DMSO (PISA); higher = thermal stabilisation; K562 lysate, 10 uM; active = over 0.2 and 3.5 SD of the protein, either way, in both replicates (recomputed)
# Outline: (§1)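 K562 pellets were dounce-homogenised in PBS pH 7.4 containing 1 mM MgCl2, and the crude extract, at 1 mg/mL protein, was exposed to 10 μM compound for 30 min. Aliquots were heated for 3 min across 48°C-58°C, pooled, brought to 0.5% NP-40 at 4°C and spun at 21,000xg for 90 min, with the supernatant taken as soluble protein. TMTpro 16plex LC-MS/MS with equalised channel sums quantified that protein. Values are log-two fold changes in thermal stability relative to solvent controls, taken from duplicates.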
# Sequence of UniProt P39880 (P39880 whole entry, looked up): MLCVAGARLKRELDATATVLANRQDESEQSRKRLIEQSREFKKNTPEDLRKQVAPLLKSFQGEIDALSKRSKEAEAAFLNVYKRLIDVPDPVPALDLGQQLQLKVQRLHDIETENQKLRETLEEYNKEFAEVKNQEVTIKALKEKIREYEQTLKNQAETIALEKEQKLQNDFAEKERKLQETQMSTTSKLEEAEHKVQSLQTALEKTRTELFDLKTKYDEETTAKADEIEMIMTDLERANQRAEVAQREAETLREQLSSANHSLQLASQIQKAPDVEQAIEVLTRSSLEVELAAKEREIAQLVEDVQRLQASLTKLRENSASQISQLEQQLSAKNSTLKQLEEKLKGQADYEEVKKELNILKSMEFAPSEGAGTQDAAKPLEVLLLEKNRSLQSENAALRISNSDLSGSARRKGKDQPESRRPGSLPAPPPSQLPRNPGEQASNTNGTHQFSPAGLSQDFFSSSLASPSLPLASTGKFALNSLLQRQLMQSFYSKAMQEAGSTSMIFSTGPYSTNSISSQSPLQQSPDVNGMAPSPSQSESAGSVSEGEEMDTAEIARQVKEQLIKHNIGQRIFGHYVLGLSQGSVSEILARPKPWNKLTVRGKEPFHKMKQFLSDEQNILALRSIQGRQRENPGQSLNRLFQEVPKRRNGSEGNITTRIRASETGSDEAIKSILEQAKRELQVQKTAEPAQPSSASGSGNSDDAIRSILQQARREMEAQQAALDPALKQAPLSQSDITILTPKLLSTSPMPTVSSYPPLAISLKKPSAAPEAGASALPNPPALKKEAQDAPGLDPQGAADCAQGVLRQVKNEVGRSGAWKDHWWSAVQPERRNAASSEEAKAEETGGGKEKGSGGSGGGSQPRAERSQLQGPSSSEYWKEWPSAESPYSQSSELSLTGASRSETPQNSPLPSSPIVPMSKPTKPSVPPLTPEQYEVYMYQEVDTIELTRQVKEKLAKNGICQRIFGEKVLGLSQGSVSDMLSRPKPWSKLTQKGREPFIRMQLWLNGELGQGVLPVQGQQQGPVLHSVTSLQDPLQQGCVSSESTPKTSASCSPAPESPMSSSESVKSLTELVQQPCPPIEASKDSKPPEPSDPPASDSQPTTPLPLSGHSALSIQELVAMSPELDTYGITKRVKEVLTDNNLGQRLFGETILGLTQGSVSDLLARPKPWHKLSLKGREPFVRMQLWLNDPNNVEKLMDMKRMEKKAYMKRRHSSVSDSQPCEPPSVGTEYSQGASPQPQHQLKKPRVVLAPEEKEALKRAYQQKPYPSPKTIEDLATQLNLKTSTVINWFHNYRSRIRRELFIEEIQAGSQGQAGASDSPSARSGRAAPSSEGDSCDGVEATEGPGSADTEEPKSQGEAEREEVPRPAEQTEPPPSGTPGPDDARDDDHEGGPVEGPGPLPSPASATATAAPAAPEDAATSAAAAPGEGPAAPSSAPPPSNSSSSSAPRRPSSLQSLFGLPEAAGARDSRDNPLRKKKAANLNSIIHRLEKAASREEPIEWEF
# Sequence of UniProt Q9H9E3 (Q9H9E3 whole entry, looked up): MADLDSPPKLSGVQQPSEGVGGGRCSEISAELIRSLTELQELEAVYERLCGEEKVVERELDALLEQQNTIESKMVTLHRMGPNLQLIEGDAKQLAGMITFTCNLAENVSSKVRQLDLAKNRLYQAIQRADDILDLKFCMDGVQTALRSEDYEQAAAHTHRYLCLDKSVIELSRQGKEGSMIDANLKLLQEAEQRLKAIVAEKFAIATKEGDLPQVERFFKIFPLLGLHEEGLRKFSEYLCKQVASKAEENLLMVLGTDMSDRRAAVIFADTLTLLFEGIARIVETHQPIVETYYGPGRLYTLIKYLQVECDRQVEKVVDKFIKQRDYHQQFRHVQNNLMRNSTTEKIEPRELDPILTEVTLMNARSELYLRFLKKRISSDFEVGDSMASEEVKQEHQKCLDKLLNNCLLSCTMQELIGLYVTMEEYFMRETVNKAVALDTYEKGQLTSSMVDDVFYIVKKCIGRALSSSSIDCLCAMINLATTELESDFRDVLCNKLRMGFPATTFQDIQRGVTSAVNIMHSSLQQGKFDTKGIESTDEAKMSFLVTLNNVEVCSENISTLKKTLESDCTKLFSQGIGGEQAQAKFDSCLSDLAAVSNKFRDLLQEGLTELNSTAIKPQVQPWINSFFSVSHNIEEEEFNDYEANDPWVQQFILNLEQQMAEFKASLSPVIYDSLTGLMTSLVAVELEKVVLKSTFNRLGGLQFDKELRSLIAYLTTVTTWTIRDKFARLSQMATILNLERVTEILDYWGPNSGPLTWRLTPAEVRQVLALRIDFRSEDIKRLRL
# Sequence of UniProt O75122 (O75122 whole entry, looked up): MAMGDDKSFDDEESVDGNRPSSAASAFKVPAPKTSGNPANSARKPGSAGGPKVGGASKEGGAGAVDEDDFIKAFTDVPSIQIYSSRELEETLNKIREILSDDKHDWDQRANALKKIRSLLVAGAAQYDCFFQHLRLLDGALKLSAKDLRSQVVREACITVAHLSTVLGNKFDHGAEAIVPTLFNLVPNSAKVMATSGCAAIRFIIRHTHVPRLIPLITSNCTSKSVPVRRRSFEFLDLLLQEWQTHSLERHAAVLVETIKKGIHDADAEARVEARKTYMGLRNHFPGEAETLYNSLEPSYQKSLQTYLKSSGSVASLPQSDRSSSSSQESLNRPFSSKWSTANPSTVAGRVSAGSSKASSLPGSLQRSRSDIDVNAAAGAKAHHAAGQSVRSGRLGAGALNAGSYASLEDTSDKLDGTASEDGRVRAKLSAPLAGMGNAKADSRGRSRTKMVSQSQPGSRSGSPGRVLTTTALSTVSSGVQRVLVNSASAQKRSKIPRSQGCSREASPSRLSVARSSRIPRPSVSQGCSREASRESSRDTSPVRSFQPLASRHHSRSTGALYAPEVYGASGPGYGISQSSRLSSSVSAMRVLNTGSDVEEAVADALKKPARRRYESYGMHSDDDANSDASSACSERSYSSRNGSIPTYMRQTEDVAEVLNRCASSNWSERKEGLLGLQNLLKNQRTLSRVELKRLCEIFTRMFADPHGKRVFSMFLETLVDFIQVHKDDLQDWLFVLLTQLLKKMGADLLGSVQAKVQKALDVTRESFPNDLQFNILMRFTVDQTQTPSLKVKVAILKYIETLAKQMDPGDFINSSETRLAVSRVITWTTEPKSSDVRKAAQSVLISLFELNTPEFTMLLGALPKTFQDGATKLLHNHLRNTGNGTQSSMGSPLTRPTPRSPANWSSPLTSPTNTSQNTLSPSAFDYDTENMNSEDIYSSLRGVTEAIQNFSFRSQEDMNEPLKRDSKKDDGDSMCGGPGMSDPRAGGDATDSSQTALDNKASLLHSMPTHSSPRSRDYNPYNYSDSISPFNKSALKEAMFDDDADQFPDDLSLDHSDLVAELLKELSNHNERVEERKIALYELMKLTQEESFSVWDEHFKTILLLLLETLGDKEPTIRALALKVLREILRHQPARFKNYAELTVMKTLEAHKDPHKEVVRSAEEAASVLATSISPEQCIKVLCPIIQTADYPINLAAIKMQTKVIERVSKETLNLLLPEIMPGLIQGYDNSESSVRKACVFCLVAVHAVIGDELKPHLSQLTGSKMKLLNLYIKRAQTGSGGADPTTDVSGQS
# Sequence of UniProt Q9H467 (Q9H467 whole entry, looked up): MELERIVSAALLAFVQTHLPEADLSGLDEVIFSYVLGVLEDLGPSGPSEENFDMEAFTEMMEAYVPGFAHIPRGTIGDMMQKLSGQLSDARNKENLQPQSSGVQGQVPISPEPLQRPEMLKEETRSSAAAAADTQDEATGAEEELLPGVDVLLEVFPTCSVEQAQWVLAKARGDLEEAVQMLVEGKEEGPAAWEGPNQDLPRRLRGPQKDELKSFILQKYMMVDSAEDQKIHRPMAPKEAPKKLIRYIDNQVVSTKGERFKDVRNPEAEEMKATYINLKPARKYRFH
# Sequence of UniProt Q9Y6M4 (Q9Y6M4 whole entry, looked up): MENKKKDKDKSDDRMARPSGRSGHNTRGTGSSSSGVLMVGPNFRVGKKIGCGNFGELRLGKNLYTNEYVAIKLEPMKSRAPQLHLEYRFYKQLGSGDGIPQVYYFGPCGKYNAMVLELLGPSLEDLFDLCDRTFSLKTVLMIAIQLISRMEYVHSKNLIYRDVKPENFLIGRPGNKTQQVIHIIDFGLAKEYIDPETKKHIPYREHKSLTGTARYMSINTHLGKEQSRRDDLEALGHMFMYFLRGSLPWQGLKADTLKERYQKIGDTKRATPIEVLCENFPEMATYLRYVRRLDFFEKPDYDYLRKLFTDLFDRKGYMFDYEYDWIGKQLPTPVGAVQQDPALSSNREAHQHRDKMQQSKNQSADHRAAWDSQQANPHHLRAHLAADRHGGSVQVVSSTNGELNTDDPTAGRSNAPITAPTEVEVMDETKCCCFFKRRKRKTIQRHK
# Sequence of UniProt Q9H4E7 (Q9H4E7 whole entry, looked up): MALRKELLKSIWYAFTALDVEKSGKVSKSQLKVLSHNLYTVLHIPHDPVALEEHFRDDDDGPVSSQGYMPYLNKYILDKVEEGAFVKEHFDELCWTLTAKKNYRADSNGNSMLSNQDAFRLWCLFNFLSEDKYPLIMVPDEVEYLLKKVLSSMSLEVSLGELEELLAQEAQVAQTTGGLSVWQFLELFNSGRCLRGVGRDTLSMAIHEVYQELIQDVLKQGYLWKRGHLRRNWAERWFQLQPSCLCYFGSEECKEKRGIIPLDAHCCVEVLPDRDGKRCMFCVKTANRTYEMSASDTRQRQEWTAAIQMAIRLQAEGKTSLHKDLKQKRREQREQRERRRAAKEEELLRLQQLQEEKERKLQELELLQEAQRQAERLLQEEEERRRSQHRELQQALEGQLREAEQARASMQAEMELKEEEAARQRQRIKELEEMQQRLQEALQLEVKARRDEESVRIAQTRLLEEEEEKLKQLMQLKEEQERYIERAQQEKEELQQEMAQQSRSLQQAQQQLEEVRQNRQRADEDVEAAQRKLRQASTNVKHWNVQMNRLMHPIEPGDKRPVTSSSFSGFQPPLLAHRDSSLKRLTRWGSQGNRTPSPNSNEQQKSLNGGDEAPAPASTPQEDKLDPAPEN
# Sequence of UniProt P24311 (P24311 whole entry, looked up): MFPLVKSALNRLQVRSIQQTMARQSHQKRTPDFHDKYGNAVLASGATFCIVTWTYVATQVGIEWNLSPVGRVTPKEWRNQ
row,Target,log2 fold change
1,DHFR (UniProt P00374),0.017
2,COG4 (UniProt Q9H9E3),0.016
3,COASY isoform 2 (UniProt Q13057),0.023
4,DDX4 (UniProt Q9NQI0),0.032
5,COG5 isoform 2 (UniProt Q9UP83),-0.012
6,COX7B (UniProt P24311),0.028
7,DLG3 isoform 2 (UniProt Q92796),0.069
8,DCTN1 isoform 4 (UniProt Q14203),0.107
9,CSNK1G3 (UniProt Q9Y6M4),-0.005
10,CUX1 isoform 3 (UniProt P39880),0.067
11,CINP isoform 3 (UniProt Q9BW66),0
12,CNTN4 (UniProt Q8IWV2),-0.074
13,DNAJC24 (UniProt Q6P3W2),-0.017
14,DNAH10 (UniProt Q8IVF4),0.027
15,COQ8A (UniProt Q8NI60),-0.023
16,CKS1B (UniProt P61024),-0.031
17,DDB2 (UniProt Q92466),0.045
18,DIAPH1 (UniProt O60610),0.005
19,COQ9 (UniProt O75208),0.026
20,CSNK1D (UniProt P48730),0
21,DENND1B (UniProt Q6P3S1),-0.146
22,DOCK10 (UniProt Q96BY6),0.05
23,DEF6 (UniProt Q9H4E7),0.097
24,CNIH4 (UniProt Q9P003),0.1
25,CLCN3 (UniProt P51790),0.005
26,DIAPH1 (UniProt H9KV28),-0.012
27,CUEDC2 (UniProt Q9H467),-0.019
28,DNAH5 (UniProt Q8TE73),-0.029
29,CLASP2 (UniProt O75122),0.182

# Compound: COc1cc2nc(-c3cc(F)ccc3O)nc(N[C@@H]3CNC[C@H]3C(C)(C)O)c2cc1OC
# Experiment: as above
# Outline: as §1
row,Target,log2 fold change
1,DHFR (UniProt P00374),-0.192
2,COG4 (UniProt Q9H9E3),0.022
3,COASY isoform 2 (UniProt Q13057),-0.025
4,DDX4 (UniProt Q9NQI0),-0.007
5,COG5 isoform 2 (UniProt Q9UP83),-0.053
6,COX7B (UniProt P24311),0.018
7,CSNK1A1 (UniProt P48729),0.049
8,DLG3 isoform 2 (UniProt Q92796),-0.055
9,CUX1 isoform 2 (UniProt Q13948),0.071
10,DCTN1 isoform 4 (UniProt Q14203),-0.05
11,DDAH1 (UniProt O94760),0.003
12,CSNK1G3 (UniProt Q9Y6M4),0.459 (active)
13,CUX1 isoform 3 (UniProt P39880),-0.042
14,CINP isoform 3 (UniProt Q9BW66),0.064
15,CNNM2 (UniProt Q9H8M5),-0.003
16,CNTN4 (UniProt Q8IWV2),0.03
17,DNAJC24 (UniProt Q6P3W2),-0.006
18,DNAH10 (UniProt Q8IVF4),0.046

row,Target,log2 fold change
1,COQ8A (UniProt Q8NI60),0.009
2,CNOT4 isoform 9 (UniProt O95628),0.002
3,CKS1B (UniProt P61024),-0.024
4,DDB2 (UniProt Q92466),0.055
5,DIAPH1 (UniProt O60610),0.006
6,COQ9 (UniProt O75208),0.025
7,DPY19L3 (UniProt Q6ZPD9),-0.042
8,CSNK1D (UniProt P48730),-0.131
9,DENND1B (UniProt Q6P3S1),-0.226
10,DOCK10 (UniProt Q96BY6),-0.042
11,DEF6 (UniProt Q9H4E7),0.013
12,CNIH4 (UniProt Q9P003),0.031
13,CLCN3 (UniProt P51790),-0.043
14,DIAPH1 (UniProt H9KV28),0.026
15,CUEDC2 (UniProt Q9H467),-0.009
16,DNAH5 (UniProt Q8TE73),-0.019
17,CLASP2 (UniProt O75122),0.037

# Compound: COc1cc2ncnc(Nc3ccc(F)c(Cl)c3)c2cc1OCCCN1CCOCC1 [gefitinib]
# Experiment: as above
# Outline: as §1
row,Target,log2 fold change
1,DHFR (UniProt P00374),0.028
2,COG4 (UniProt Q9H9E3),0.009
3,COASY isoform 2 (UniProt Q13057),-0.005
4,DDX4 (UniProt Q9NQI0),0.021
5,COG5 isoform 2 (UniProt Q9UP83),0.027
6,COX7B (UniProt P24311),-0.139
7,CSNK1A1 (UniProt P48729),-0.005
8,DLG3 isoform 2 (UniProt Q92796),-0.131
9,DCTN1 isoform 4 (UniProt Q14203),0.051
10,CSNK1G3 (UniProt Q9Y6M4),-0.005
11,CUX1 isoform 3 (UniProt P39880),0.014
12,CINP isoform 3 (UniProt Q9BW66),-0.24
13,CNTN4 (UniProt Q8IWV2),-0.022
14,DNAJC24 (UniProt Q6P3W2),-0.038
15,DNAH10 (UniProt Q8IVF4),0.043
16,COQ8A (UniProt Q8NI60),0.447
17,CKS1B (UniProt P61024),0.071
18,DDB2 (UniProt Q92466),-0.131
19,DIAPH1 (UniProt O60610),-0.001
20,COQ9 (UniProt O75208),-0.012
21,CSNK1D (UniProt P48730),-0.023
22,DENND1B (UniProt Q6P3S1),-0.102
23,DOCK10 (UniProt Q96BY6),0.084
24,DEF6 (UniProt Q9H4E7),-0.01
25,CNIH4 (UniProt Q9P003),0.17
26,CLCN3 (UniProt P51790),0.029
27,DIAPH1 (UniProt H9KV28),-0.005
28,CUEDC2 (UniProt Q9H467),0.019
29,DNAH5 (UniProt Q8TE73),0.052
30,CLASP2 (UniProt O75122),-0.047
